# ELG1 DNA repair – blocks ELG1-dependent DNA repair in HEK293T cells; HEK293T ELG1-luciferase reporter, luminescence, 16 h; DNA damage induced by 5-fluorouridine; Potency, µM (titrated, usually from 46.1 µM), without a hit: top-dose activity change, negative = inhibition, most hits filed as inhibitors; 2.3% of 330,000 active; further: on the % scale 0 is the no-effect control and ±100 the full control effect; nearly all actives have a fitted effect of over 55% in size
#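 Cells (2,000 per well) received 5-fluorouridine plus test compound or DMSO and were incubated 16 hr at 37 °C, 5% CO2. Luciferase activity was read by luminescence 30 min after ONE-Glo addition; signal suppression marked inhibition of damage-induced ELG1 function.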
# Rab9 prom act – Rab9 promoter activation; Huh7 Rab9 promoter-luciferase reporter, luminescence, 24 h; Potency, µM (series often up to 9.22 µM), for the others: at the highest dose activation, negative = inhibition, hits mostly activators; AID 485297; 2.8% of 320,000 active; further: % of control where 0% means no effect; nearly all actives have a fitted effect of over 60% in size
#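 Huh7 reporter line, Rab9 promoter upstream of luciferase. Compound exposure 24 h at 37 °C in reduced-serum medium with 10% FBS. Read-out: luminescence.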
# ELG1 genotox – inducers of genotoxicity in HEK293T ELG1-luciferase cells | HEK293T ELG1-luciferase reporter, luminescence, 16 h | Potency, µM (top dose mostly 46 µM), for the others: at the top dose activity change, positive = activation, usual class: activators | 1.3% of 330,000 active; further: % of control where 0% means no effect; nearly all actives have a fitted effect of over 60% in size
#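 Step 1: seed 2,000 HEK293T ELG1-luciferase cells per well. Step 2: add compound or DMSO, incubate 16 hr at 37 °C. Step 3: ONE-Glo, 30 min at room temperature, read luminescence.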
# NPC1 prom act – activators of NPC1 promoter | Potency, µM (series often up to 9.22 µM), for the others: top-dose activation, most hits filed as activators | 2.4% of 320,000 active | Huh7 NPC1 promoter luciferase reporter, 24 h; further: % of control where 0% means no effect; nearly all actives have a fitted effect of over 60% in size
#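 Luminescence from an NPC1 promoter-driven luciferase reporter in stably transfected Huh7 cells was measured after 24 h compound treatment at 37 °C, followed by 10 min ambient incubation with luciferase detection reagent.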
# SMN2 splice enh – increases expression of the SMN2 splice variant; HEK293 SMN2-luciferase splicing reporter, luminescence, 30-36 h; Potency, µM (highest dose often 46.1 µM), for inactives: top-dose activity change, positive = activation, most hits filed as activators; 2.8% of 210,000 active; further: % of control where 0% means no effect; nearly all actives have a fitted effect of over 55% in size
#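 HEK293 cells carry an SMN2 […]–luciferase reporter in which exon 7 inclusion puts luciferase in frame. Cells were plated 10-12 h before compound addition, then incubated 30-36 h at 37C. ONE-Glo luminescence was read; sodium butyrate at 4.5 mM final served as control.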
# FLuc counter – firefly luciferase modulation, counter-screen for miR-21 project | P08659 | purified FLuc, Km substrates, luminescence inhibition | Potency, µM (top dose mostly 57.5 µM), for inactives: at the top dose activity change, negative = inhibition, usual class: inhibitors | 6.9% of 360,000 active | AID 588342;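 further: plate controls were vehicle for no effect and reference inhibitor for full effect; nearly all actives have a fitted effect of over 55% in size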
# Target sequence (P08659 whole entry, looked up): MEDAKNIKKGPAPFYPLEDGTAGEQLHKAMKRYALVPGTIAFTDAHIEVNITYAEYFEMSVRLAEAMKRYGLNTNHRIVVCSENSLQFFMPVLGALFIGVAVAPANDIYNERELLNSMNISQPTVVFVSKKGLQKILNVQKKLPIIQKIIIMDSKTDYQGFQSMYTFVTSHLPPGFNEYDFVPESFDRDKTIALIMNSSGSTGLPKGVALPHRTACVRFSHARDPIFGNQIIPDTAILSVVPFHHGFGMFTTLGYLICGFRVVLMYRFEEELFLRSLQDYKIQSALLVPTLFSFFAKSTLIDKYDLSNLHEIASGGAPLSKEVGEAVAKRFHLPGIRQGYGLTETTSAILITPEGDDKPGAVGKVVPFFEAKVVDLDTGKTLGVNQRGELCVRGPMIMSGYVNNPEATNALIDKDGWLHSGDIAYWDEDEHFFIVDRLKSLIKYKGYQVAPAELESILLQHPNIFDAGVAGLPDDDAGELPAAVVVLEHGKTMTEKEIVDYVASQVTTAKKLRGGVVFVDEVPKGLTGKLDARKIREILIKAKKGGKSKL
#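 Biochemical qHTS of compounds, final roughly 60 µM downward over six points, against 10 nM purified firefly luciferase using Km concentrations of substrates (10 uM D-luciferin, 10 uM ATP) in Tris acetate pH 7.5 buffer; luminescence output.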
# * marks the source's active call; other numbers are inactive results; ? = inconclusive; · = no result given; [ ] = remark or other dose. Most compounds without a hit are left out; they make up all but 9.4% or so of the library. The call rests on the fitted dose curve; in most records, active means well fitted curve in the direction sought with a large enough effect; inconclusive means small, poorly fitted or top-dose-only effect, or another doubt; inactive means no such curve, though single readings can be large; an effect the other way counts as inactive or inconclusive. Potency means the concentration at half of the fitted maximal effect.
SMILES,ELG1 DNA repair,Rab9 prom act,ELG1 genotox,NPC1 prom act,SMN2 splice enh,FLuc counter
COc1ccc(-n2c(/C=C/c3cccc4ccccc34)nc3ccccc3c2=O)cc1Cl,·,·,·,·,·,-1.4%
COc1ccc(N=NC2=C(O)CC(C)(C)CC2=O)cc1,?,16.3%,?,3.55µM*,?,13.5µM*
COc1ccc2sc(NC(=O)NC(=O)c3c(Cl)cccc3Cl)nc2c1,-6.9%,-1.1%,0.2%,12.5%,·,19µM*
Cc1ccc(N=C/C(C(=O)C(F)(F)F)=C(\O)c2ccco2)cc1Cl,?,0.4%,?,2.0%,·,9.53µM*
CCOc1ccccc1NC(=O)CSc1nccn1-c1ccccc1,-15.1%,-9.4%,-7.3%,-0.3%,7.9%,-2.3%
COC(=O)c1cnc(SCC(=O)c2ccccc2)n1C,?,1.12µM*,?,1µM*,·,3.38µM*
CCOC(=O)C1CCN(c2nc3c(S(=O)(=O)c4ccccc4)nnn3c3ccsc23)CC1,·,·,·,·,·,4.9%
Nc1cccc(C#Cc2ccc3c(=O)c4ccccc4oc3c2)c1,?,0.562µM*,?,18.1%,·,?
CCOC(=O)Cn1c(=O)n(C2CCCCC2)c2nc(-c3cccc(C)c3)nc(C(N)=O)c21,·,·,·,·,·,0.1%
Cc1c(C(=O)NCc2ccc(Cl)cc2)sc2nc3n(c(=O)c12)CCC3,·,·,·,·,·,-10.6%
Cc1ccc(NC(=O)Nc2ccc3nc(N4CCN(C)CC4)cc(C)c3c2)cc1F,·,·,·,·,·,-1.6%
Cc1ccnc(NC(=O)CCC2CCCCC2)c1,?,?,8.2µM*,?,?,10.7µM*
COc1ccc(C(C)=O)cc1COc1ccc(Cl)cc1Cl,?,0.3%,-4.3%,-1.3%,·,15.1µM*
Cc1ccc(-n2nc(C)c3c2OC(N)=C(C#N)C3c2ccc(C)o2)cc1 (stereo not drawn),19.3%,3.8%,-1.8%,12.7%,6.9%,?
CC(=O)c1ccc(N2CCN(C(=O)Nc3ccc(Cl)cc3)CC2)cc1,16.4µM*,10.5%,-7.2%,-0.7%,-50.2%,-4.8%
Cc1ccc(/C=C/C(=O)NC2=NCCS2)cc1,?,0.501µM*,2.91µM*,?,0.501µM*,1.35µM*
O=C(CNc1ccccc1OC(F)F)N1CCc2ccccc21,?,3.16µM*,?,3.16µM*,14.1µM*,?
c1cc2c(cc1C(N1CCNCC1)N1CCNCC1)OCO2,·,·,·,·,-3.4%[9.22 µM],·
COc1ccc(OC)c(S(=O)(=O)Nc2cccc(-c3ccc(N4CCCCC4)nn3)c2)c1,·,·,·,·,·,6.01µM*
Cc1ccc(-n2c(=O)c3ccc(C(=O)NCc4ccccc4Cl)cc3n(CC(=O)Nc3cccc(F)c3)c2=O)cc1,·,·,·,·,0.3%,0.3%
COc1ccc2c(c1)c1c(c(=O)n(-c3cccc(C)c3)c(=O)n1CC(=O)NCCC1=CCCCC1)n2C,·,·,·,·,9.2%,-1.0%
Cc1ccc(S(=O)(=O)Cc2nc(-c3ccc(C(=O)NCc4ccccc4F)cc3)oc2C)cc1,·,·,·,·,·,-10.6%
NNC(=O)c1csc(COc2cc(Cl)cc(Cl)c2)n1,0.0%,-3.3%,0.9%,-5.7%,·,3.9%
CC1(C)C(=O)Nc2ccccc2N1C(=O)COC(=O)c1ccc(Cl)c(S(=O)(=O)NCc2ccccc2)c1,20.6µM*,-3.4%,-15.0%,-0.4%,-3.0%,1.9%
O=C(c1cnccn1)N1CCC2(CC1)CCN(c1ncccn1)CC2,·,·,·,·,-14.6%,·
SMILES,ELG1 DNA repair,Rab9 prom act,ELG1 genotox,NPC1 prom act,SMN2 splice enh,FLuc counter
N/C(=N\OC(=O)COc1cc(Cl)c(Cl)cc1Cl)c1ccncc1,?,?,18.3µM*,?,14.1µM*,13.5µM*
CCN(CC)S(=O)(=O)c1cc(NC(=O)COc2ccc(C#N)cc2OC)ccc1C,13µM*,-1.8%,-8.2%,0.5%,-4.4%,4.8%
CCOc1cc(NC(=O)c2ccco2)c(OCC)cc1NC(=O)c1ccco1,-9.3%,2.9%,-6.8%,10.0%,·,1.4%
O=C(Nc1ccc2snnc2c1)N1CCSCC1,13.1%,-1.5%,3.7%,-11.5%,22.3%,-19.5%
COC(=O)c1ccc(O)cc1,2.0%,-1.8%,-6.3%,-3.7%,·,9.0%
O=C(Nc1ccc(F)cc1)Nc1ccc2snnc2c1,·,·,·,·,8.1%,23.9µM*
CCN(CC)C(=O)COc1ccc2c(-c3ccccc3)cc(=O)oc2c1,-17.8%,-3.0%,-0.3%,-5.4%,·,-6.7%
COc1ccc(C(=O)N/C(=C/c2cccs2)c2nc3ccccc3[nH]2)cc1OC,?,-2.2%,3.5%,-1.7%,-26.5%,?
COC(=O)N(C)c1nc2ccccc2s1,?,27.5%,?,12.6%,-7.4%,23.9µM*
O=[N+]([O-])c1cccc2ccc(/C=C/c3ccc(C(F)(F)F)cc3)nc12,-3.8%,22.3%,-0.1%,25.8%,-0.1%,-18.8%
Cc1sc2ncn(CC(=O)N3CCN(c4ccccc4)CC3)c(=O)c2c1S(=O)(=O)N1CCC(C)CC1,·,·,·,·,-13.2%,-12.6%
COc1ccc(-c2nc(NC(=O)C3CCN(c4nc5ccccc5o4)CC3)sc2C)cc1,11.6µM*,0.9%,-16.8%,-7.0%,-66.0%,-0.4%
CC(C)(C)c1ccc(C(=O)N2CCC(C(=O)NCc3ccco3)CC2)cc1,20.3%,11.1%,6.2%,10.4%,2.51µM*,-18.0%
COc1ccc(-c2coc3c(OC)c(OC)cc(O)c3c2=O)cc1,·,·,·,·,16.2%,·
CCOc1cccc(-c2nc3cc(C)ccc3o2)c1,?,?,?,13.5%,12.6µM*,0.953µM*
CCCCCOC(=O)c1ccc(NC(=O)c2cccc(NC(=O)c3ccccc3C(=O)O)c2)cc1,-1.7%,0.2%,-2.0%,1.7%,·,19µM*
Cn1c(=O)c(C(=O)COC(=O)c2cc(C(F)(F)F)nc3c(C(F)(F)F)cccc23)c(N)n(Cc2ccccc2)c1=O,·,·,·,·,-3.2%,·
O=C1/C(=C/c2cccnc2)Sc2ccccc21,23.5%,-4.2%,5.0%,-1.8%,-1.6%,9.53µM*
O=[N+]([O-])c1ccc(O)c(/C=N/NC(=S)Nc2ccc(Cl)cc2Cl)c1,2.91µM*,-11.8%,5.4%,-5.5%,·,?
COc1ccc(C(=O)NCCn2cc(SCc3ccc(C(F)(F)F)cc3)c3ccccc32)cc1OC,·,·,·,·,-0.3%,-11.1%
CCOC(=O)Cc1csc(NC(=O)Cc2ccc(C)cc2)n1,15.8%,-4.0%,-3.5%,-5.1%,-0.7%,-17.3%
CCOC(=O)c1sc2nc(N3CCOCC3)c3c(c2c1N)CC(C(C)C)OC3 (stereo not drawn),?,2.0%,6.6%,-7.3%,·,-2.1%
Cc1onc(-c2ccccc2)c1C(=O)c1c[nH]c(C(=O)NCc2ccncc2)c1,13µM*,2.7%,-2.7%,-1.9%,-13.1%,1.3%
COc1ccc2sc(N(Cc3cccnc3)C(=O)C3COc4ccccc4O3)nc2c1 (stereo not drawn),·,·,·,·,·,-11.2%
CC(C)(C)C(=O)Nc1cccc(-c2nc3ccccc3[nH]2)c1,-12.4%,5.4%,0.4%,10.7%,28.6%,15.1µM*

# From PubChem
